Source: PubChem BioAssay AID1159580 (chemical genetic matrix, 2015)
The campaign covered roughly 5,500 compounds. About 2,000 (36%) were called active. Another 18% or so got no clear call; they are omitted. No stated cut-off is given here; in the data, active means normalized growth mostly below about 0.91 (no sharp cut-off); inconclusive means no clear call, values can overlap the other calls; inactive means mostly above about 0.92. This is one part of the list.

Assay: chemical genetic growth profiling, strain panel (AID 1159580);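 further: tested at 20 µM; growth read once vehicle control cultures reached saturation at 30 °C; 1 = growth at the plate median or of vehicle wells; lower values mean less growth of the strain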
Conditions: S. cerevisiae deletion strains, growth OD

Measured: normalized growth

O=C(/C=C/c1ccc(O)c(O)c1)OCCc1ccccc1
active: locus YAL026C, strain drs2, hits give low values 0.671 | locus YAL030W, strain snc1, hits give low values 0.889 | locus YBL061C, strain skt5, hits give low values 0.767 | locus YBR009C, strain hhf1, hits give low values 0.781 | locus YBR023C, strain chs3, hits give low values 0.774 | locus YBR231C, strain swc5, hits give low values 0.587 | locus YBR279W, strain paf1, hits give low values 0.848 | locus YCL011C, strain gbp2, hits give low values 0.751 | locus YCL016C, strain dcc1, hits give low values 0.774 | locus YCL061C, strain MRC1, hits give low values 0.851 | locus YCL069W, strain vba3, hits give low values 0.913 | locus YCR088W, strain abp1, hits give low values 0.841 | locus YDR069C, strain doa4, hits give low values 0.804 | locus YDR137W, strain rgp1, hits give low values 0.589 | locus YDR195W, strain ref2 1.19 [resistant] | locus YDR297W, strain sur2, hits give low values 0.87 | locus YDR334W, strain swr1, hits give low values 0.641 | locus YDR335W, strain msn5, hits give low values 0.868 | locus YDR392W, strain spt3, hits give low values 0.116 | locus YEL003W, strain gim4, hits give low values 0.691 | locus YEL061C, strain CIN8 (second series), hits give low values 0.693 | locus YER002W, strain NOP16, hits give low values 0.896 | locus YER015W, strain faa2, hits give low values 0.775 | locus YER016W, strain bim1, hits give low values 0.868 | locus YER111C, strain swi4, hits give low values 0.808 | locus YER155C, strain BEM2 (second series), hits give low values 0.463 | locus YGL173C, strain kem1, hits give low values 0.796 | locus YGL227W, strain vid30, hits give low values 0.287 | locus YGL253W, strain hxk2, hits give low values 0.749 | locus YGR078C, strain PAC10, hits give low values 0.881 | locus YGR229C, strain SMI1, hits give low values 0.357 | locus YHR013C, strain ard1, hits give low values 0.683 | locus YHR027C, strain rpn1, hits give low values 0.857 | locus YHR030C, strain SLT2, hits give low values 0.837 | locus YHR079C, strain IRE1, hits give low values 0.803 | locus YHR142W, strain chs7, hits give low values 0.592 | locus YJL092W, strain hpr5, hits give low values 0.891 | locus YJL095W, strain BCK1 (second series), hits give low values 0.644 | locus YJL095W, strain BCK1, hits give low values 0.863 | locus YJL129C, strain trk1, hits give low values 0.522 | locus YJL164C, strain tpk1, hits give low values 0.766 | locus YJL166W, strain qcr8, hits give low values 0.807 | locus YJL187C, strain SWE1, hits give low values 0.851 | locus YJR066W, strain TOR1, hits give low values 0.742 | locus YJR075W, strain HOC1, hits give low values 0.858 | locus YKL160W, strain elf1, hits give low values 0.724 | locus YKR026C, strain gcn3, hits give low values 0.908 | locus YKR091W, strain srl3, hits give low values 0.928 | locus YLL001W, strain dnm1, hits give low values 0.832 | locus YLL026W, hits give low values 0.896 | locus YLL041C, strain sdh2, hits give low values 0.898 | locus YLR027C, strain aat2, hits give low values 0.774 | locus YLR221C, strain rsa3, hits give low values 0.69 | locus YLR258W, strain gsy2, hits give low values 0.844 | locus YLR262C, strain YPT6 (second series), hits give low values 0.493 | locus YLR320W, strain mms22, hits give low values 0.453 | locus YLR342W, strain FKS1, hits give low values 0.796 | locus YML120C, strain ndi1, hits give low values 0.686 | locus YMR058W, strain fet3, hits give low values 0.494 | locus YMR125W, strain sto1, hits give low values 0.615 | locus YMR129W, hits give low values 0.911 | locus YMR205C, strain PFK2, hits give low values 0.66 | locus YMR231W, strain pep5, hits give low values 0.759 | locus YNL071W, strain lat1, hits give low values 0.478 | locus YNL175C, strain NOP13, hits give low values 0.879 | locus YNL183C, strain NPR1, hits give low values 0.803 | locus YNL209W, strain ssb2, hits give low values 0.855 | locus YNL248C, strain rpa49, hits give low values 0.769 | locus YNL322C, strain KRE1, hits give low values 0.881 | locus YOR001W, strain rrp6, hits give low values 0.8 | locus YOR070C, strain gyp1, hits give low values 0.827 | locus YOR083W, strain WHI5 (second series), hits give low values 0.751 | locus YOR083W, strain WHI5, hits give low values 0.81 | locus YOR106W, strain vam3, hits give low values 0.573 | locus YOR231W, strain MKK1, hits give low values 0.857 | locus YOR265W, strain rbl2, hits give low values 0.881 | locus YOR270C, strain vph1, hits give low values 0.568 | locus YOR290C, strain snf2, hits give low values 0.748 | locus YPL051W, strain arl3, hits give low values 0.652 | locus YPL078C, strain atp4, hits give low values 0.855 | locus YPL240C, strain hsp82, hits give low values 0.845
inactive: locus YAL021C, strain ccr4, hits give low values 0.937 | locus YAL040C, strain CLN3, hits give low values 1.08 | locus YBR171W, strain sec66, hits give low values 0.911 | locus YDL005C, strain med2, hits give low values 0.964 | locus YDL040C, strain nat1, hits give low values 0.96 | locus YDR001C, strain nth1, hits give low values 0.933 | locus YDR159W, strain sac3, hits give low values 0.916 | locus YDR363W, strain ESC2, hits give low values 0.98 | locus YEL037C, strain rad23, hits give low values 0.938 | locus YFR010W, strain ubp6, hits give low values 0.906 | locus YGL167C, strain pmr1, hits give low values 0.941 | locus YGL240W, strain doc1, hits give low values 0.927 | locus YJL115W, strain asf1, hits give low values 0.989 | locus YJL154C, strain vps35, hits give low values 0.962 | locus YLR113W, strain HOG1, hits give low values 0.862 | locus YLR357W, strain rsc2, hits give low values 0.88 | locus YLR370C, strain arc18, hits give low values 0.944 | locus YLR384C, strain iki3, hits give low values 0.972 | locus YNL197C, strain WHI3, hits give low values 0.897 | locus YNL224C, strain SQS1, hits give low values 0.937 | locus YNL322C, strain KRE1 (second series), hits give low values 0.963 | locus YNR049C, strain mso1, hits give low values 0.944 | locus YOR080W, strain dia2, hits give low values 0.961 | locus YPL106C, strain sse1, hits give low values 0.882 | locus YPL241C, strain CIN2, hits give low values 0.964 | locus YPL256C, strain CLN2, hits give low values 0.854
